# Measurements: PubChem BioAssay AID2599 (Sanford-Burnham Center for Chemical Genomics, 2010)
# Among all 330,000 compounds or so, about 5,800 (1.8%) were called active. This excerpt belongs to a sample that is enriched for actives. Values without a mark were called inactive.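 Rule for the calls: active = inhibition above about 50% at the single tested dose (limit read from the data); inactive = the rest.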
# Target: Sentrin-specific protease 6 (Homo sapiens) (UniProt Q9GZR1)
# Experiment: SENP6 protease inhibitors, primary screen, biochemical, luminescence, uHTS (AID 2599);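 note: plate controls were DMSO wells with enzyme for no effect and DMSO wells lacking enzyme for full effect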
# Settings: Recombinant SENP6 catalytic domain, aminoluciferin luminescence; at 10 µM; stronger effect = higher value
# Sequence of Sentrin-specific protease 6 (Homo sapiens) (Q9GZR1 628-1112 limits assumed): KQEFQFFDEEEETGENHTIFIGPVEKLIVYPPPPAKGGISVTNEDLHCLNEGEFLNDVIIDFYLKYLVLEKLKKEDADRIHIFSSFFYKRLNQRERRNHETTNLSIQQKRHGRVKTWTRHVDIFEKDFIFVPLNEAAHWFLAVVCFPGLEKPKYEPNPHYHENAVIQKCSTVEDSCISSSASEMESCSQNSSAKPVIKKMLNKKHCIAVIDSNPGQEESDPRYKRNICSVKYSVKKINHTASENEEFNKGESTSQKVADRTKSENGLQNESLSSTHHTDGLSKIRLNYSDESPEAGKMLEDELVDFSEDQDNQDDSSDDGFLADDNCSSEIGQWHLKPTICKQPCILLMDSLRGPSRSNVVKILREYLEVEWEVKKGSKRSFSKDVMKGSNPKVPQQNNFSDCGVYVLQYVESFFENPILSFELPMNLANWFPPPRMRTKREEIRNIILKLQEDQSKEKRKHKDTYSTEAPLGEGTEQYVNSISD
row,Structure (SMILES),inhibition
1,Cc1ccc(C)c(Cn2cnc3c(oc4ccccc43)c2=O)c1,9.24%
2,CSCCC(Nc1ccc(S(=O)(=O)N2CCOCC2)cc1[N+](=O)[O-])C(=O)OCC(=O)N(C(C)C)C(C)C (stereo not drawn),-3.58%
3,COc1ccc(-c2csc(NC(=O)COC(=O)Cc3ccc(Cl)cc3Cl)n2)cc1,20.8%
4,C#CCOc1ccccc1/C=C1/C(=O)ON=C1C,9.07%
5,O=C(O)CC(c1ccccc1F)N1Cc2ccccc2C1=O (stereo not drawn),-11.5%
6,C/C(=N\NC(=O)CNc1cccc2ccccc12)c1ccc(Br)s1,77.3% (active)
7,Cc1c(NC(=O)C(C)OC(=O)c2ccccc2O)c(=O)n(-c2ccccc2)n1C (stereo not drawn),-6.6%
8,CCOc1ncccc1C(=O)Nc1ccc(S(=O)(=O)Nc2nc(C)cc(C)n2)cc1,-19.1%
9,COc1ccccc1C(=O)Nc1ccc(NC(=O)c2ccco2)c(C)c1,66.3% (active)
10,O=C(NCCC1=CCCCC1)C1CCN(Cc2cnn(-c3ccccc3)c2-n2cccc2)CC1,12.3%
11,O=C(Nc1ccccc1C(=O)O)c1cc(S(=O)(=O)N2CCCCC2)cs1,15.3%
12,S=c1[nH]c(-c2cccs2)cn1-c1ccccc1,-4.29%
13,CCC1C(=O)c2ccccc2N(C)C1=O (stereo not drawn),-9.28%
14,COc1ccc(OC)c(/C=C/C(=O)c2ccc3c(c2)OCO3)c1,-8.22%
15,COc1cc(OC)cc(C(=O)OCC(=O)Nc2ccc(F)cc2F)c1,3.41%
16,COc1cccc(OCC(O)CNC(=O)c2oc3c(C)c(C)ccc3c2C)c1 (stereo not drawn),95.6% (active)
17,CC1=NN(C(=O)CCc2ccccc2O)C(O)(C(F)(F)F)C1 (stereo not drawn),13.7%
18,CCOCCN(C=O)c1cccc(OC)c1,-10.1%
19,CC(=O)Oc1ccc2c(c1)C(=O)c1ccccc1C2=O,55% (active)
20,COc1ccc(C2=NOC3(CC(=O)N(c4ccc(Cl)cc4)C3=O)C2)c(OC)c1 (stereo not drawn),-7.66%
21,CSC1=N/C(=C\C=C\c2cccs2)C(=O)S1,77.8% (active)
22,COc1cccc(NC(=O)N2CCC(NC(=O)C(Cc3cccc(C)c3)NC(C)=O)CC2)c1 (stereo not drawn),20.6%
23,N#C/C(=C(/O)COC(=O)COc1ccc(Cl)cc1)c1nc2ccccc2[nH]1,-13.3%
24,Cc1cc(Nc2ccc(Br)cc2)nc2ccccc12,0.575%
25,O=C(Nc1ccc(N2CCN(C(=O)c3ccccc3)CC2)c(Cl)c1)c1cccnc1,14.4%

row,Structure (SMILES),inhibition
1,COC(=O)Cc1ccc(N(Cc2ccccc2F)S(=O)(=O)c2ccc(Br)cc2)cc1,-6.45%
2,O=C(c1ccc(CSc2ccccc2)cc1)N1CCCCCC1,80.6% (active)
3,CCOc1ccc(S(=O)(=O)N2CCC(C(=O)OCc3ccc(OC)cc3)CC2)cc1,-11.1%
4,Cn1cc[n+](C)c1COc1ccc(C=O)cc1,-1.65%
5,Cc1ccc(OC(=O)c2cc3ccccc3o2)cc1,72.6% (active)
6,Nc1cccc(CCc2nc3ccccc3[nH]2)c1,-9.91%
7,Cc1ccc(-c2nc3ccccc3[nH]2)cc1N,91% (active)
8,O=C(Nc1cccc(NC(=O)c2cccc(F)c2)c1)c1ccccc1,-18.8%
9,COc1cccc(NC(=O)COC(=O)c2ccc3ccccc3n2)c1,-3.74%
10,Cc1ccc(O)c(CNc2nc3ccccc3n2C)c1,51.5% (active)
11,S=c1[nH]nc(-c2cc(-c3ccsc3)n[nH]2)n1-c1ccccc1,-13.8%
12,Cc1cccc(NC(=O)CSc2nnc(CCCCCNC(=O)OC(C)(C)C)o2)c1C,12.1%
13,O=C(Nc1ccccc1Cc1ccccc1)c1ccc2c(c1)SC1=NS(=O)(=O)CCN12,-1.13%
14,CC(C)Cn1c(N)c(C(=O)NCc2cccs2)c2nc3ccccc3nc21,80.7% (active)
15,N/C(=N\OC(=O)CC1CCCCC1)c1ccccc1,40.3%
16,CN1CCN(C(=O)/C(=C\c2cccs2)NC(=O)c2cccs2)CC1,-14.6%
17,O=C(COC(=O)CNC(=O)C1CCCCC1)NCc1ccccc1,4.4%
18,O=C(CSc1ccccn1)Nc1nc2c(ccc3ccccc32)s1,-10.2%
19,Cc1cc2c(cc1C)N(Cc1ccccc1)C1=NCCCN12,-12.7%
20,CC(=O)c1cc2c(cc1N)OCO2,1.73%
21,O=C(CN1CCN(c2cccc(Cl)c2)CC1)Nc1ccc(S(=O)(=O)N2CCOCC2)cc1,5.09%
22,CCOC(=O)c1cccc(NC(=O)c2ccc(F)cc2F)c1,53.3% (active)
23,COc1cc(SC)ccc1C(=O)NNC(=O)C1COc2ccccc2O1 (stereo not drawn),-13.5%
24,CC1(C)C=C2[C@H]3CC[C@@H]4[C@@]5(C)CCC(=O)C(C)(C)[C@@H]5CC[C@@]4(C)[C@]3(C)CC[C@@]2(C(=O)O)CC1,12.4%
25,c1ccc2[nH]c(-c3nc4ccccc4[nH]3)nc2c1,97.2% (active)

row,Structure (SMILES),inhibition
1,COc1ccc(C(C)NC(=S)NC2CCCCC2)cc1OC (stereo not drawn),-13.2%
2,CCCCN(C(=O)COc1ccc(NC(C)=O)cc1)C1CCS(=O)(=O)C1 (stereo not drawn),-10.3%
3,S=C(Nc1cccc(Br)c1)N1CCn2cccc2C1c1cccnc1 (stereo not drawn),-5.73%
4,CCCc1ccc(OCC(O)CN2CCN(CCO)CC2)cc1 (stereo not drawn),5.43%
5,O=C(CC1C(=O)NCCN1Cc1ccc(-c2ccccc2)cc1)NCc1ccncc1 (stereo not drawn),-5.88%
6,COc1ccc(-c2cc3ccc(OCc4nn[nH]n4)cc3oc2=O)cc1,68.8% (active)
7,COC(=O)c1sc(NC(=S)NC(=O)c2ccc(C)cc2)nc1C,-20%
8,Brc1ccc(C2CC(c3ccccc3)=Nc3ccccc3N2)cc1 (stereo not drawn),81.3% (active)
9,O=C(Nc1ccc2c(c1)OCCO2)c1ccoc1,-9.58%
10,C=CCn1c(Cn2nnc3ccccc32)nnc1SCC(=O)N/N=C/c1cc(Br)cc(OC)c1O,20.6%
11,Cc1ccc(N2C(=O)C(NC(=O)c3c(F)cccc3F)(C(F)(F)F)C3=C2CC(C)(C)CC3=O)cc1 (stereo not drawn),-5.98%
12,O=[N+]([O-])c1ccccc1SNc1ccccn1,-6.35%
13,CC(C)CNC(=O)c1cc(-c2ccc(Br)cc2)on1,-1.36%
14,Cc1cccc(OCCC(=O)Nc2ccccc2C(N)=O)c1,-32.4%
15,CC(=O)Oc1ccc2c(=O)oc(-c3ccc([N+](=O)[O-])cc3)nc2c1,32.4%
16,c1ccc(C[C@H]2CNCCN2CCC23CC4CC(CC(C4)C2)C3)cc1,1.32%
17,COC(=O)N/N=C/c1ccc(/C=N/NC(=O)OC)cc1,-17.5%
18,Cc1ccc2cccc(S(=O)(=O)N3CCN(c4ccccc4F)CC3)c2n1,-3.25%
19,COCCNc1nnc(SCC(=O)NNC(=O)c2ccco2)s1,0.175%
20,CCn1cc(/C=C(\NC(=O)c2cc(OC)c(OC)c(OC)c2)C(=O)N2CCN(C)CC2)c2ccccc21,0.634%
21,CC(OC(=O)c1ccc2ccccc2n1)C(=O)c1ccccc1 (stereo not drawn),65.8% (active)
22,Cc1ccn2cc(-c3nonc3C)cc2c1,53.2% (active)
23,CC(C)c1ccccc1OCC(O)CN(CC(O)COc1cccc2ccccc12)C(C)C (stereo not drawn),-38.4%
24,CN(Cc1ccccc1F)C(=O)C(Cc1ccccc1)NC(=O)c1ccccc1 (stereo not drawn),-9.94%
25,CCOC(=O)c1sc(NC(=O)c2ccncc2)nc1C,97.5% (active)

row,Structure (SMILES),inhibition
1,COc1cccc(N2CC(C(=O)NCc3n[nH]c(=O)c4ccccc34)CC2=O)c1 (stereo not drawn),-13.6%
2,Cc1ccc(C(=O)N/N=C/c2cccc3ccccc23)cn1,-7.6%
3,CC(Sc1nnc(COc2ccccc2)n1-c1ccccc1)C(=O)O (stereo not drawn),-16.5%
4,O=C(c1ccc(F)cc1)n1c(=S)nc2ccccn21,71.7% (active)
5,O=C(COC(=O)c1cc(S(=O)(=O)N2CCOCC2)ccc1F)NC1CC1,-2.29%
6,NC(N)=NCCCc1cn(CC(=O)N2CCNCC2)nn1,-12%
7,O=C(COC(=O)c1n[nH]c2ccccc12)Nc1ccccc1Br,-4.53%
8,COc1ccc(CCNC(=O)CCNS(=O)(=O)c2cc(Br)cnc2N)cc1OC,-5.77%
9,COc1ccc(/C=C2\SC(=O)N(CCC(=O)NC3CCS(=O)(=O)C3)C2=O)cc1 (stereo not drawn),12.7%
10,CC(C)Cc1cc(C(=O)NCCc2ccccc2)no1,13%
11,CSCCC(NC(=O)c1ccccc1)C(=O)N1CCN(Cc2ccc(Cl)cc2)CC1 (stereo not drawn),-6.84%
12,O=C(NN=Cc1ccc(N2CCOCC2)cc1)c1cc2ccccc2cc1O,-12.9%
13,CNc1nc(SC)nc(N(C#N)CC(=O)OC)n1,11.5%
14,Cc1noc(C)c1C(=O)Nc1ccccn1,-8.05%
15,Cc1ccc(N/C=C/C(=O)c2ccccc2)cc1C,95.8% (active)
16,Cc1cc(C(=O)N/N=C\C(Br)=C\c2ccccc2)c(C)o1,54.2% (active)
17,O=C(/C=C/c1ccc2c(c1)OCO2)NCc1ccc(F)cc1,1.24%
18,CNC(=O)c1cc2c(ccc3ccccc32)oc1=N,6.2%
19,CCCN(CC(=O)Nc1ccccc1OC)C(=O)CCC(=O)c1ccc(F)cc1,-2.28%
20,CCOC(=O)[C@H]1CCC[C@@H](NS(=O)(=O)c2ccc(NC(C)=O)cc2)C1,4.75%
21,CC1CN(C(=S)SCC(=O)c2ccccc2)CC(C)O1 (stereo not drawn),-20.8%
22,Cc1ccccc1C(=O)Nc1ccc(N2CCCCCC2)cc1,72.7% (active)
23,Cc1nn(C)c(C)c1S(=O)(=O)N1CCC(CO)(Cc2ccc(Cl)cc2)CC1,-8.17%
